Experimental data reported in PubChem BioAssay AID720504 (National Center for Advancing Translational Sciences (NCATS), 2013).
The campaign covered roughly 360,000 compounds. About 10,000 (2.8%) were called active. About 4% were inconclusive and are not listed. The entries come from a sample that favours actives as a whole. Values without a mark were called inactive. The call rests on the fitted dose curve; in most records, active means well fitted inhibition curve with a large enough effect; inconclusive means small, poorly fitted or top-dose-only effect; inactive means flat fitted curve, though single readings scatter.

biological target: Serine/threonine-protein kinase PLK1 (Homo sapiens) (UniProt P53350); assay: qHTS for Inhibitors of PLK1-PDB (polo-like kinase 1 - polo-box domain): Primary Screen; conditions: Plk1 PBD binding of FITC phosphopeptide, fluorescence polarization; further: nearly all actives have a fitted effect of over 65% in size; on max response, negative = inhibition: series mostly up to about 57 µM
Sequence (P53350 whole entry, looked up, the tested form may be a part): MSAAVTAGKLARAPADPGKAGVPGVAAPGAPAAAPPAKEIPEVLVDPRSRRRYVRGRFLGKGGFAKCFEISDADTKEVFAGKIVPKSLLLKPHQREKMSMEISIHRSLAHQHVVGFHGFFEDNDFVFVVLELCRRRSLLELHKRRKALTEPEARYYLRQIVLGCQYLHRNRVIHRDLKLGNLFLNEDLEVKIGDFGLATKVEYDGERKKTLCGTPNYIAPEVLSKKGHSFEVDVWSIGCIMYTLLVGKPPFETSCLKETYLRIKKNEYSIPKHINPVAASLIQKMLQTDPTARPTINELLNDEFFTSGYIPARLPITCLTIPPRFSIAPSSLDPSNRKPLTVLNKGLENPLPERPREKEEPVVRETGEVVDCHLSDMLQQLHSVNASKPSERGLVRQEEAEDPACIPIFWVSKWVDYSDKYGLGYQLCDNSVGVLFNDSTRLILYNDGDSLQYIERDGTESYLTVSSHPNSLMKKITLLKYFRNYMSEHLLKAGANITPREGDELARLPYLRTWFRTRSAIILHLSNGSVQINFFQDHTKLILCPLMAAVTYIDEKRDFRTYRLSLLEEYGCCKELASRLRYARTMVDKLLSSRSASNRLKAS
On the % scale 0 is the no-effect control and ±100 the full control effect; potency means the concentration at half of the fitted maximal effect.

For `CCOc1ccc2c(c1)c(=O)c(S(=O)(=O)c1ccc(C)cc1)cn2CC`, the Potency was 26.7 µM (active).
In the case of `Nc1nc(SCC(=O)NNc2c(Cl)cc(Cl)cc2Cl)n[nH]1`, the Potency is reported as 18.9 µM (active).
For `Cc1ccc(NC(=O)Cn2sc3ccccc3c2=O)cc1`, the Potency was 2.38 µM (active).
In the case of `O=C(CCc1nnc(Cc2ccc3c(c2)OCO3)o1)NCCc1ccccc1Cl`, the Potency is reported as 21.2 µM (active).
In the case of `FC(F)(F)C1CCCN(c2nsc3ccccc23)C1` (stereo not given), the Potency is reported as 1.5 µM (active).
With `CCn1c(SCC(=O)N/N=C/C=C/c2ccccc2[N+](=O)[O-])nnc1-c1ccccc1` the Potency was 23.8 µM (active).
`Cc1cc(NC(=O)CSc2nc3cc(Cl)ccc3c(=O)n2Cc2ccco2)no1` was tested, and the Potency was 21.2 µM (active).
`COc1ccc(NC(=O)/C(C#N)=C\c2cc(OC)c(OCc3ccc(C(=O)O)cc3)cc2Br)cc1` was tested, and the Potency was 10.6 µM (active).
With `Cc1cccc(C)c1NC(=O)C1CCCN1C(=O)OC(C)(C)C` (stereo not given) the Potency was 23.8 µM (active).
`CCNC(=S)Nc1ccc2c(c1)c(=O)n(C)n2Cc1ccc(Cl)cc1` was tested, and the Potency was 21.2 µM (active).
With `OCCN1CCN(C(=S)c2ccc(-c3ccccc3)cc2)CC1` the Potency was 4.74 µM (active).
In the case of `CC1(C(=O)NS(=O)(=O)c2ccc3ccccc3c2)CCN1C(=O)C1(c2ccc(Cl)cc2)CCC1` (stereo not given), the Potency is reported as 42.3 µM (active).
In the case of `CCCn1c(SCC(=O)c2ccc3c(c2)OCCO3)nnc1C(C)C`, the Potency is reported as 2.99 µM (active).

In order of falling max response, negative = inhibition:
1. Fc1cccc(Cc2c(-c3ccc(Cl)cc3)nc3ccc(Cl)cn23)c1  9.81%
2. CCCNC(=O)c1cc(C2CCCCN2S(=O)(=O)c2ccc(C#N)cc2)on1 (stereo not given)  6.75%
3. CCn1c(SCC(=O)N/N=C/c2ccccc2OCC(=O)O)nnc1-c1ccc(C(C)(C)C)cc1  5.13%
4. CCNC(=O)C1(C)CCN(Cc2ccc(C(=O)OCC)o2)C1 (stereo not given)  3.81%
5. Cc1ccccc1S(=O)(=O)NC(=O)C1(C)CCN1C(=O)C1(c2ccc(Cl)cc2)CC1 (stereo not given)  3.44%
6. Cc1ccc(NC(=O)C2CCCN2C(=O)OCc2ccccc2)cc1C (stereo not given)  2.68%
7. C=CCc1ccccc1OCC(O)CN1CCN(CCO)CC1 (stereo not given)  1.6%
8. Cc1ccc(-n2c(SCC(=O)N/N=C/C=C/c3ccccc3[N+](=O)[O-])nc3ccccc3c2=O)cc1  1.55%
9. CN[C@H]1C[C@H]2c3cc(Oc4ccccc4C)ccc3CCN2C(=O)[C@H]1[C@H](C)O  0.731%
10. O=C(CC(Cc1ccccc1)C(=O)O)NCCc1ccc2c(c1)OCO2 (stereo not given)  -0.693%
11. O=C1NC[C@H](CCCCN2C[C@H](Cc3ccc(O)cc3)N(CCc3ccccc3)C(=O)C2=O)N(CCc2ccccc2)C1=O  -1.17%
12. Cc1ccc(NC(=O)Cn2c(C)csc2=O)cc1  -1.66%
13. COc1cc(/C=C(\C#N)C(=O)Nc2ccc3ccccc3c2)c([N+](=O)[O-])cc1OC  -1.73%
14. Cn1c(=O)c2cc(NC(=O)NCCc3cccs3)ccc2n1Cc1cccc(C(F)(F)F)c1  -2.39%
15. Cc1ccc(F)c(S(=O)(=O)NC(=O)C2(C)CCN2C(=O)c2ccco2)c1 (stereo not given)  -2.63%
16. Cc1cc(NC(=O)CSC2=NS(=O)(=O)c3cc(Cl)ccc3N2)no1  -2.92%
17. O=C(NCc1ccccn1)[C@@H]1CCCN1C(=O)[C@@H]1CCCN1C(=O)c1ccccc1  -3.01%
18. Cc1cc(C)cc(NC(=O)CN2C(=O)c3ccccc3C2=O)c1  -3.07%
19. Nc1nc(SCC(=O)Nc2ccc(Cl)c([N+](=O)[O-])c2)n[nH]1  -3.6%
20. Cc1cc(NC(=O)CSc2nnc(-c3ccco3)n2N)no1  -3.98%
21. O=C(CCNS(=O)(=O)c1ccccc1C(F)(F)F)NCc1ccc2c(c1)OCO2  -4%
22. CCCCN(C=O)c1c(CC)nc2c(OCc3ccccc3C(=O)OC)cccn12  -4.2%
23. Cc1ccc(C)c(NC(=O)C2CCCN2C(=O)OC(C)(C)C)c1 (stereo not given)  -4.64%
24. CC1(C(=O)NS(=O)(=O)c2ccc(Cl)cc2)CCN1C(=O)CC1CCCC1 (stereo not given)  -6.5%
25. CCCn1c(SCC(N)=O)nnc1C(C)C  -6.68%
26. COc1cc(Cn2c3ccc(NC(=O)CC(C)c4ccccc4)cc3c(=O)n2C)ccc1F (stereo not given)  -6.73%
27. CCCn1c(SCC(=O)Nc2c(C)cccc2C)nnc1C(C)C  -7.66%
28. CCc1nc2c(OCCOc3ccccc3)cccn2c1N(C)C(=O)c1ccc(OC)cc1  -8.42%
29. Nc1nc(SCC(=O)Nc2ccc(Cl)cc2C(F)(F)F)n[nH]1  -8.67%
30. Cc1ccc(CCNC(=O)CN2C(=O)CSc3ccc(S(=O)(=O)N4CCOCC4)cc32)cc1  -9.68%
31. CCn1cc(S(=O)(=O)c2cccc(C)c2)c(=O)c2cc(F)c(N3CCN(C)CC3)cc21  -10.2%
32. COc1ccc(-c2ccc(C(=O)NCCN3CCOCC3)c3occc23)c(C)c1  -10.9%
33. CC(C)(C)N1C(=O)c2c(C(=O)OCc3ccccc3)[nH]c(-c3ccccc3)c2C1=O  -11.2%
34. CC(=O)NN=C(C)c1ccc(NC(=O)C2CC2)cc1  -11.2%
35. CN1CCN(CCCCOc2ccccc2-c2ccccc2)CC1  -11.3%
36. O=C(CC[C@H]1O[C@@H](n2ccc(=O)[nH]c2=O)[C@H](O)[C@@H]1O)N[C@H](Cc1ccccc1)C(=O)NCc1ccco1  -11.9%
37. C#Cc1cc(N2CCN(C(=O)c3ccoc3)CC2)n2nc(-c3cccc(Cl)c3)cc2n1  -12%
38. CCCn1cc(S(=O)(=O)c2ccc(C)cc2)c(=O)c2cc(OCC)ccc21  -12.4%
39. COc1ccc(CNC(=O)/C(C#N)=C/c2cccc(OC)c2OC)cc1  -17%
40. COc1ccc(CN2CCC(C)(Oc3cccc(F)c3)C2)c2ccccc12 (stereo not given)  -19.3%
41. C[C@@H]1CN([C@H](C)CO)C(=O)CCCn2nncc2CO[C@@H]1CN(C)C(=O)OCc1ccccc1  -21.8%
42. N#Cc1ccc(C(C(=O)NCc2ccccc2)n2c(=O)c(-c3ccco3)nc3ccccc32)cc1 (stereo not given)  -22.3%
